# Bioassay records: PubChem, National Center for Advancing Translational Sciences (NCATS)
# Only some compounds are listed: those with a hit (about 7.3% of all), similar ones and a draw of the others.
# Rab9 prom act = Rab9 promoter activation | Huh7 Rab9 promoter-luciferase reporter, luminescence, 24 h | Potency, µM (titrated, usually from 9.22 µM), hits mostly activators | actives 2.8% (n = 320,000); note: nearly all actives have a fitted effect of over 60% in size
#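 Quantitative HTS format; Huh7 Rab9-luciferase reporter cells (1500/well) receive compound 2 h post-plating, incubate 24 h at 37 °C, then get luciferase reagent for 10 min before luminescence reading.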
# FLuc counter = firefly luciferase modulation, counter-screen for miR-21 project; P08659; purified FLuc, Km substrates, luminescence inhibition; Potency, µM (series often up to 57.5 µM), actives largely listed as inhibitors; actives 6.9% (n = 360,000); AID 588342; note: nearly all actives have a fitted effect of over 55% in size
# Target sequence (P08659 whole entry, looked up): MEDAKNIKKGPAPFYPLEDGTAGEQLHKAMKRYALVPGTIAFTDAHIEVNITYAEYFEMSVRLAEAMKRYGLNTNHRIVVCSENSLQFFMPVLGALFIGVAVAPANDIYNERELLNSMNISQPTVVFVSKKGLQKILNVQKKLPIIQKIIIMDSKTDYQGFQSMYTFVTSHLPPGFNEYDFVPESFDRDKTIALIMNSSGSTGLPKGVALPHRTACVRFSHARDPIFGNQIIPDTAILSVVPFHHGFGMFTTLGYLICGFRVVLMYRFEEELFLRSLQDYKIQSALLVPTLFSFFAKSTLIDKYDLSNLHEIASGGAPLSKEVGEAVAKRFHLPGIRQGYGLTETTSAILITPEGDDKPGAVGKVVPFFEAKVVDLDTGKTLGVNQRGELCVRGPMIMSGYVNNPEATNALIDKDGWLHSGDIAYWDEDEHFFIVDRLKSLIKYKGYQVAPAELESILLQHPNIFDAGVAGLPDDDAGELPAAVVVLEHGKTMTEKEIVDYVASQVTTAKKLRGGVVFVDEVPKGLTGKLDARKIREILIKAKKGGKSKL
#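 Purified P. pyralis luciferase, 10 nM final, with Km-level 10 uM D-luciferin and 10 uM ATP in 50 mM Tris acetate pH 7.5, 10 mM Mg acetate, 0.01% Tween-20, 0.05% BSA; 6-point qHTS titration about 60 µM downward; luminescence read.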
# SMN2 splice enh = enhancers of SMN2 splice variant expression; HEK293 SMN2-luciferase splicing reporter, luminescence, 30-36 h; Potency, µM (doses to about 46.1 µM), hits mostly activators; actives 2.8% (n = 210,000); AID 1458; note: nearly all actives have a fitted effect of over 55% in size
#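 HEK293 cells carry an SMN2 minigene-luciferase reporter in which exon 7 inclusion puts luciferase in frame. Cells were seeded at 2000 cells/well, attached for 10-12 hours, then exposed to compounds for 30-36 hours at 37C before ONE-Glo luminescence.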
# NPC1 promoter act = activators of NPC1 promoter. actives 2.4% (n = 320,000). Potency, µM (series often up to 9.22 µM), actives largely listed as activators. Huh7 NPC1 promoter luciferase reporter, 24 h. AID 485313; note: nearly all actives have a fitted effect of over 60% in size
#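 In 1536-well qHTS, Huh7 cells harboring an NPC1 promoter–luciferase construct received compound for 24 h; activation was quantified by luminescence following luciferase reagent addition.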
# uPA surface inh = blocks generation of uPA at the cell surface. cell surface uPA generation assay, qHTS. Potency, µM (highest dose often 38.3 µM), usual class: inhibitors. actives 0.31% (n = 330,000). AID 540303; active = well fitted inhibition curve with a large enough effect; inconclusive = small, poorly fitted or top-dose-only effect; inactive = no such curve, though single readings can be large or run the other way; tested in mouse RAW 264.7 cells; note: nearly all actives have a fitted effect of over 55% in size
# ELG1 genotox = inducers of genotoxicity in HEK293T ELG1-luciferase cells; HEK293T ELG1-luciferase reporter, luminescence, 16 h; Potency, µM (top dose mostly 46 µM), most hits filed as activators; actives 1.3% (n = 330,000); note: nearly all actives have a fitted effect of over 60% in size
#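 DMSO vehicle served as control against compound-treated ELG1-luciferase HEK293T cells; exposure lasted 16 hr at 37 °C and 5% CO2, followed by ONE-Glo luminescence detection after 30 min.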
# A number is an active result; - = inactive; ? = inconclusive; . = not tested or not shown; [ ] = dose if it differs, or a comment. Unless noted, calls come from the whole dose curve; as a rule, active = well fitted curve in the direction sought with a large enough effect; inconclusive = small, poorly fitted or top-dose-only effect, or another doubt; inactive = no such curve, though single readings can be large; an effect the other way counts as inactive or inconclusive.
SMILES,Rab9 prom act,FLuc counter,SMN2 splice enh,NPC1 promoter act,uPA surface inh,ELG1 genotox
CCOC(=O)/C(C#N)=C\c1ccc(N2CCN(C)CC2)cc1,-,12µM,-,-,-,-
CCc1c(C(=O)NNC(=S)NC2CCCCC2)csc1C,-,-,1.58µM,-,-,-
COc1ccccc1/C=C1\CCC(C2CCCC2)C1=O (configuration not stated),-,19µM,.,-,-,-
Cc1c(NC(=O)C(C)OC(=O)c2cccnc2Cl)c(=O)n(-c2ccccc2)n1C (configuration not stated),-,-,.,-,-,-
COc1ccc(C)cc1S(=O)(=O)N1CCN(c2ccccc2)CC1,-,-,.,-,-,-
CNC(=O)Nc1ccc(C2SCCS2)cc1,-,17µM,.,-,-,-
CC1CCN(C(=O)CSc2nc(-c3ccc(C(C)C)cc3)no2)CC1,.,3.38µM,.,.,.,.
COc1ccc2oc(=O)c(-c3nc(-c4cccs4)no3)cc2c1,.,-,.,.,.,.
COc1ccc(-n2c(O)c(C=Nc3ccccc3)c3ccccc3c2=O)cc1,-,-,-,-,-,?
O=C1/C(=C/c2ccc(O)cc2)CCc2ccc([N+](=O)[O-])cc21,-,-,-,-,-,-
Cc1ccc2scc(N3CCCCC3C)c(=O)c2c1 (configuration not stated),.,0.953µM,.,.,.,.
CCCC1CCC(c2ccc(OCC)cc2)=CC1=O (configuration not stated),3.5µM,6.7µM,.,2µM,-,?
CCOc1ccc(-c2nc(CSCC(=O)NCC3CCCO3)c(C)o2)cc1 (configuration not stated),-,17µM,.,-,-,-[9.26 µM]
CCCNC(=O)c1ccc(-c2nc3ccccc3s2)s1,0.708µM,0.338µM,2.82µM,?,-,0.206µM
COc1ccc(/C=C/C(=O)NC(=S)NNC(=O)c2cccnc2)cc1,-,24µM,-,-,-,-
CC(C)CN1CC[C@@]2(CCCN(C(=O)c3ccco3)C2)C1,.,.,-,.,.,.
N/C(=N\OC(=O)CCCOc1ccccc1)c1ccc(Br)cc1,-,-,-,-,-,-
O=C(COc1cccc(NC(=O)c2cccs2)c1)c1ccc(F)cc1,-,24µM,-,-,-,-
COc1ccc(Nc2nc(-c3cccc(Cl)c3)c3c(n2)-c2ccccc2OC3)cc1,.,-,.,.,.,.
CCC/C(=N/NC(=O)c1ccccc1Cl)c1ccccc1,-,-,-,-,-,-
C/C(=N\NC(=O)c1n[nH]c2c1CCC2)c1cccs1,?,0.6µM,.,?,-,?
CC1(C)CC(=O)C(N=Nc2ccc3ncsc3c2)=C(O)C1,.,19µM,-,.,-,.
Cc1cccc(Cn2cc(C(=O)Nc3ccc(F)c(C(F)(F)F)c3)ccc2=O)c1,.,-,.,.,.,.
O=C(/C=C/c1ccc2c(c1)OCO2)NC1CCCC1,-,15µM,.,-,-,-
Cc1ccc(S(=O)(=O)Nc2ccc3nc(-c4cccc(Cl)c4)oc3c2)cc1,.,-,.,.,.,.
SMILES,Rab9 prom act,FLuc counter,SMN2 splice enh,NPC1 promoter act,uPA surface inh,ELG1 genotox
Cc1[nH]n(-c2ccccc2)c(=O)c1/C=N\NC(=O)C1COc2ccccc2O1 (configuration not stated),?,1.9µM,-,?,-,?
Oc1ccc(C23CC4CC(CC(C4)C2)C3)cc1O,-,15µM,.,-,?,-
COc1ccccc1C(=O)NNC(=O)c1ccccc1,?,9.5µM,.,2.5µM,?,8.2µM
O=C(O)CCCCCN1C(=O)C(O)=C(C(=O)/C=C/c2ccccc2)C1c1ccccc1[N+](=O)[O-] (configuration not stated),-,?,.,-,-,-
COc1ccc(CNC(=O)CSCc2nc(-c3ccccc3C)oc2C)cc1,.,?,-,.,.,.
O=C(O)c1cc(-c2ccc(Cl)s2)nc2ccccc12,-,15µM,?,-,-,-
O=C(NCc1cccc(Cl)c1)c1ccc(CS(=O)Cc2ccc(Cl)cc2)o1 (configuration not stated),-,-,.,-,-,-
COC(=O)Cn1cc(/C=C/c2cc[n+](C)cc2)c2ccccc21,-,-,.,-,-,-
Cc1cc(=O)c2c(O)c3c(O)cc(=O)c4c3c3c(cc(O)c1c23)C(C)(C)C=4O,.,.,-,.,.,.
CCCCCCOc1ccc(/C(N)=N/O)cc1,1.6µM,12µM,-,2.5µM,-,?
COc1cc(NC(=O)CC2C(=O)N(c3cccc(C)c3)C(=O)N2Cc2cccs2)cc(OC)c1 (configuration not stated),.,-,.,.,.,.
COc1cc(/C=N/Nc2ccc(Cl)c(C(=O)O)c2)ccc1OC(=O)c1ccccc1F,-,17µM,.,?,-,-
O=C(Nc1nnc(-c2cccnc2)s1)c1cccs1,-,12µM,.,?,?,?
O=C1OC(c2ccccc2)=N/C1=C\N1CCCCC1,3.55µM,9.53µM,?,2.82µM,-,?
Cc1cnc(C(=O)Nc2ccc(F)cc2)cn1,?,24µM,13µM,2.5µM,-,?
O=C(Nc1nnc(-c2ccc3c(c2)OCCO3)o1)c1ccc(Cc2ccccc2)cc1,-,-,-,-,-,-
O=C1CC(SCCO)C(=O)N1c1ccc(Oc2ccccc2)cc1 (configuration not stated),-,21.3µM,-,-,-,-
COC(=O)C1=C(C)NC(=O)CC1c1ccc(C(=O)OC)cc1 (configuration not stated),-,-,-,-,-,-
Cc1nn(C(C)(C)C)c(N)c1-c1ccccc1,-,-,-,-,-,-
CCOc1ccc2oc(C(=O)Nc3ccc4c(c3)OCO4)c(C)c2c1,2.82µM,5.36µM,.,3.16µM,-,?
COCC1CCN(Cc2nc(-c3ccc4c(c3)OCO4)no2)C1 (configuration not stated),2.8µM,?,.,?,-,?
COc1cc(C)ccc1OCc1cc(C(=O)N2CCCCCC2)no1,-,?,.,-,-,-
O=Cc1cc(N=Nc2ccccc2Cl)ccc1O,2.24µM,19µM,.,2.51µM,8.91µM,-
Cc1nnc(NC(=O)CSc2nc3ccccc3o2)s1,-,-,-,-,-,-
Cc1nnc(NC(=O)c2ccc3c(c2)OCO3)s1,3.55µM,13.5µM,.,?,-,?
SMILES,Rab9 prom act,FLuc counter,SMN2 splice enh,NPC1 promoter act,uPA surface inh,ELG1 genotox
Nc1nc2c(s1)CC(c1ccccc1)CC2 (configuration not stated),-,24µM,-,-,-,-
COc1ccc(-c2nnc(N(C)C(=O)C3CCOC3)s2)cc1 (configuration not stated),.,.,.,.,-,.
O=C(Nc1cc(C(F)(F)F)ccc1Cl)c1cnn(-c2ccccc2)c1-n1cccc1,.,-,.,.,.,.
Cc1[nH]n(C(N)=S)c(=O)c1N=Nc1ccc(S(=O)(=O)N2CCCCCC2)cc1,-,5.36µM,-,-,-,-
Cc1nnc(SCc2ccc(C(=O)Nc3cc(Cl)ccc3C)cc2)s1,-,15µM,-,-,-,-
O=C(COC(=O)C1CCC1)NCc1ccccc1Cl,-,24µM,-,-,-,-
